VP16 counter – inhibits Gal4-VP16 luciferase reporter, ROR gamma counter-screen | Drosophila S2 Gal4-VP16 UAS-luciferase, luminescence, 20 h | actives 3.5% (n = 310,000) | Potency, µM (titrated, usually from 53.6 µM), for the others: top-dose activity, negative = inhibition, most hits filed as inhibitors | AID 2546;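 note: Gal4-VP16 expression switched on by copper sulfate through the metallothionein promoter; % is set by controls: 0 for no effect and ±100 for the full control effect; nearly all actives have a fitted effect of over 50% in size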
MCF10A rereplic – inducers of DNA re-replication in MCF 10A breast cells; Potency, µM (titrated, usually from 46.1 µM), without a hit: at the top dose activity, positive = re-replication, usual class: activators; actives 2.9% (n = 350,000); MCF 10A DNA re-replication, Hoechst nuclear intensity, 48 h; note: % of control where 0% means no effect; nearly all actives have a fitted effect of over 50% in size
RORgamma inh – ROR gamma (mouse) transcription inhibition | Drosophila S2 Gal4-RORgamma UAS-luciferase reporter, 20 h | Potency, µM (titrated, usually from 53.6 µM), for inactives: at the highest dose activity change, negative = inhibition, hits mostly inhibitors | actives 5.4% (n = 310,000); note: % is set by controls: 0 for no effect and ±100 for the full control effect; nearly all actives have a fitted effect of over 60% in size
Target sequence (P51450 whole entry, looked up, the tested form may be a part): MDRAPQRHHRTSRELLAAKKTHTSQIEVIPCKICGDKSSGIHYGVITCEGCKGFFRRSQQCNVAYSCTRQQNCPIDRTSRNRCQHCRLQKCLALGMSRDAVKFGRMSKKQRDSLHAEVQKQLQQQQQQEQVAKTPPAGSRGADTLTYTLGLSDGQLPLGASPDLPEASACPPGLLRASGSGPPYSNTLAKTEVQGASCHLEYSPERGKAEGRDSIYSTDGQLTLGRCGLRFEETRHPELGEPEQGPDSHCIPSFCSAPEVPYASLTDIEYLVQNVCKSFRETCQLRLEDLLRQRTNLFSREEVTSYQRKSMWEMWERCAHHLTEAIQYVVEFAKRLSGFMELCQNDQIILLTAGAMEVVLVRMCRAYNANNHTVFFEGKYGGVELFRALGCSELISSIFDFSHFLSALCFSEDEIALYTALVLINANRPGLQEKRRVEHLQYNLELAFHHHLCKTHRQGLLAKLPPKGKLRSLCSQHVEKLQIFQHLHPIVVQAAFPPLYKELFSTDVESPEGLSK
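Compounds are pin-transferred onto Drosophila Schneider cells expressing a copper-inducible Gal4–ROR gamma transactivation domain fusion. After 1 hr, copper sulfate is added to 700 uM final; luciferase is read 20 hr later.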
ELG1 DNA repair – ELG1-dependent DNA repair inhibition; HEK293T ELG1-luciferase reporter, luminescence, 16 h; DNA damage induced by 5-fluorouridine; Potency, µM (titrated, usually from 46.1 µM), for inactives: at the top dose activity change, negative = inhibition, most hits filed as inhibitors; actives 2.3% (n = 330,000); AID 504467; note: % is set by controls: 0 for no effect and ±100 for the full control effect; nearly all actives have a fitted effect of over 55% in size
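Quantitative HTS, concentration-response format. 2,000 cells/well co-treated with 5-fluorouridine and compound, 16 hr in 5% CO2 at 37 °C; ONE-Glo luminescence read after 30 min.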
SW480 rereplic – inducers of DNA re-replication in SW480 colon cancer cells; AID 624297; SW480 DNA re-replication, Hoechst DNA content imaging, 48 h; actives 1.8% (n = 340,000); Potency, µM (top dose mostly 46.1 µM), inactives show at the top dose re-replication activation, most hits filed as activators; note: % of control where 0% means no effect; nearly all actives have a fitted effect of over 55% in size
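Cells (250 per well) received 23 nL compound or DMSO by pin tool and were kept 48 hr at 37 C, 5% CO2. Nuclei were then stained with Hoechst for 40 min and scanned for DNA content.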
* hit, by the source's call; ? = inconclusive; · = not tested or not shown; [ ] = remark or other dose. In the library only some 10% were active in any assay of this set; here they are far more common. Calls come from the whole dose curve; as a rule, active = well fitted curve in the direction sought with a large enough effect; inconclusive = small, poorly fitted or top-dose-only effect, or another doubt; inactive = no such curve, though single readings can be large; an effect the other way counts as inactive or inconclusive. Potency is the fitted concentration of half-maximal effect.

SMILES	VP16 counter	MCF10A rereplic	RORgamma inh	ELG1 DNA repair	SW480 rereplic
Cc1cc(C)cc(N2C(=O)CC(c3ccccc3)CC2=O)c1	·	-5%	·	20%	-3%
Cc1ccccc1N=Cc1cc2c(cc1O)OC(N)=C(C#N)C2c1ccccc1 (configuration not stated)	-30%	18µM*	-17%	?	?
O=C(/C=C/c1ccccc1)OCc1ccccc1	8%	1%	13%[10 µM]	·	-3%
COc1ccc(C(=O)OCc2c(-c3ccccc3)ncc3ccccc23)cc1	·	16µM*	·	?	15µM*
CC(C)(C)c1nnc(NS(=O)(=O)c2ccc(F)cc2)s1	·	-25%	·	·	-33%[1.84 µM]
CCOc1ncccc1C(=O)N=C1SCCN1C(=O)c1cccnc1OCC	-6%	8%	15%	-4%	-18%
CCOc1ccc(N(CC(=O)NCc2ccc(F)cc2)C(=O)c2ccco2)cc1	0%	8%	8%	3%	-2%
O=C(NC(=S)Nc1cccc(Cl)c1)c1cncc(Br)c1	·	23%	·	·	?
COc1ccc(-n2nc(C(=O)NCC(=O)NCC3COc4ccccc4O3)c3ccccc3c2=O)cc1 (configuration not stated)	2%	6%	?	?	4%
CCCCOc1ccccc1C1C(C(=O)OC)=CN(CC)C=C1C(=O)OC	0%	?	3%	-10%	12µM*
COc1ccc(/C=C/C(=O)NC(=S)Nc2ccc(Br)cn2)cc1	-5%	4%	?	?	?
O=C(N/N=C/c1cc(Br)c(Br)o1)C(O)c1ccccc1 (configuration not stated)	-9%	?	-1%	?	?
C=CCN1C(=O)c2ccc(C(=O)N(C)CC(=O)Nc3c(C)cccc3C)cc2C1=O	·	-1%	·	-10%	-4%
Cn1cc([N+](=O)[O-])c(C(=O)Nc2nc(-c3ccc(Cl)cc3)cs2)n1	-6%	5.2µM*	-15%	2.1µM*	5.8µM*
O=C1c2ccccc2C(=O)N1OS(=O)(=O)c1ccccc1	16µM*	·	?	11%	·
Fc1cccc(-c2n[nH]c(=S)n2-c2ccccc2)c1	7.9µM*	3%	8.9µM*	-10%	?
O=C1C2C(c3ccccc3)(C(=O)N1c1ccc(Cl)cc1)C2(c1ccccc1)c1ccccc1 (configuration not stated)	12%	14%	-5%	6.5µM*	3%
COc1cc2c(cc1OC)CN(C(=O)/C=C/c1ccc([N+](=O)[O-])cc1)CC2	-4%	18%	-35%	-19%	-8%
CC(NC(=O)COC(=O)C1CC1C)c1cccc(Cl)c1 (configuration not stated)	·	-4%	·	11%	-13%
CCn1c(-c2cccc(Br)c2)n[nH]c1=S	7.1µM*	0%	10µM*	-1%	-3%
O=C(NCCCN1CCOCC1)c1cc(S(=O)(=O)N2CCOCC2)ccc1Cl	·	3%	·	11%	-7%
O=C(CSC(=S)N1CCCC1)N/N=C/c1c(O)[nH]c(=S)[nH]c1=O	·	-4%	·	12%	-7%
CN(C)c1ccc(NC(=O)c2ccc(Cn3cc([N+](=O)[O-])cn3)cc2)cc1	-5%	?	?	?	?
CCCCn1c(SCC(=O)N2c3ccccc3CCc3ccccc32)nc2c1c(=O)n(C)c(=O)n2C	0%	9%	27%	21µM*	-2%
CCOc1cc(NC(=S)NCc2ccco2)c(OCC)cc1NC(=O)C1CC1	?	-2%	11µM*	5%	0%
SMILES	VP16 counter	MCF10A rereplic	RORgamma inh	ELG1 DNA repair	SW480 rereplic
CCOC(=O)C1CCN(C(=O)c2cc(S(=O)(=O)N3CCc4ccccc43)ccc2OC)CC1	·	5%	·	8%	-4%
N#Cc1cnn(-c2nc3sc4c(c3c(=O)[nH]2)CCCC4)c1N	-14%[0.365 µM]	?	2.8µM*	?	-6%
c1ccc(-c2nnsc2-c2ccccc2)cc1	16%	4%	6%	-2%	-23%
CC(OC(=O)c1cc2sccc2n1C)C(=O)NCC1CCCO1 (configuration not stated)	6%	6%	?	-10%	-2%
O=C(Cn1nnc(-c2ccccc2)n1)NCC(=O)Nc1ccc(F)c(F)c1F	·	-4%	·	-13%	-14%
CC1(C)COC(c2ccc(F)c([N+](=O)[O-])c2)=N1	-11%	23µM*	-30%	?	?
O=C(NCCc1ccccc1Cl)C1CC(=O)N(C2CCCCC2)C1 (configuration not stated)	1%	-4%	-3%	-11%	6%
NC(=O)[C@@H]1CC2(CC(c3cccc(NC(=O)[C@@H]4CCC(=O)N4)c3)=NO2)CN1C(=O)Cc1ccc([N+](=O)[O-])cc1 (some centres not stated)	-9%	14%	5%	-1%	-7%
COc1ccc(NC(=S)Nc2ccc(C)c(Cl)c2)cc1OC	?	?	?	3%	2%
CC/C(=N\NC(=S)NC(C)C)c1ccc(OC)c(OC)c1	10µM*	10%	4.5µM*	1%	?
Cc1ccc(NC(=O)CSC2=C(C#N)C(c3ccco3)C3=C(CC(C)(C)CC3=O)N2)cc1 (configuration not stated)	-28%	9%	-8%	?	?
CCOc1ccc(N(Cc2cc3ccc(C)cc3[nH]c2=O)S(=O)(=O)c2ccccc2)cc1	-11%	21µM*	-3%	?	21µM*
CCN(CC(=O)NC1CCS(=O)(=O)C1)c1ccc(S(=O)(=O)N(CC)CC)cc1[N+](=O)[O-] (configuration not stated)	·	4%	·	?	-2%
N#CC(c1ccccc1)c1ccc2c(C(F)(F)F)cc(C(F)(F)F)nc2n1 (configuration not stated)	?	?	11µM*	?	-3%[9.22 µM]
Cc1[nH]c(=O)c(C(=O)/C=C/c2ccccc2F)c2c1CCCC2	5.6µM*	3.3µM*	5.6µM*	15µM*	4.1µM*
O=C(c1ccc(Cl)c(S(=O)(=O)N2CCOCC2)c1)N1CCN(Cc2ccccc2)CC1	1%	4%	?	-7%	-9%
CCN(CC)c1ccc(C(=O)NNC(=O)CNC(=O)c2cccs2)cc1	·	-4%	·	0%	-1%
Cc1cccc2cc(CN(Cc3cccs3)Cc3nnnn3Cc3ccccc3)c(=O)[nH]c12	4%	18%	35%	18µM*	1%
Fc1ccccc1/C=N/n1cc(-c2ccccc2)[nH]c1=S	8.9µM*	0%	1.4µM*	?	0%
O=C(NC(=S)NCc1ccc(F)cc1)c1ccccc1	?	-1%	5µM*	12%	?
O=C1c2cccc3cccc(c23)C(=O)N1c1cccnc1	3%	18µM*	-26%	1%	3%
Cc1ccc(NC(=O)CSC2=NCCN2)cc1	-10%	21µM*	-11%	11%	15%

Screening results as filed in PubChem BioAssay.
